Screening data (PubChem)
D2 antagonist = HTS Assay for Allosteric Antagonists of the Human D2 Dopamine Receptor: Primary Screen for Antagonists; D(2) dopamine receptor (Homo sapiens), P14416; inhibition, % at 10 µM; HEK293 TREx D2 cells, calcium flux, dopamine EC80; 2% of 340,000 active; AID 485344, 2010; in the data active = inhibition above about 30%; inactive = below that, where a call was filed; note: 0% is about no effect
Target sequence (P14416 whole entry, looked up): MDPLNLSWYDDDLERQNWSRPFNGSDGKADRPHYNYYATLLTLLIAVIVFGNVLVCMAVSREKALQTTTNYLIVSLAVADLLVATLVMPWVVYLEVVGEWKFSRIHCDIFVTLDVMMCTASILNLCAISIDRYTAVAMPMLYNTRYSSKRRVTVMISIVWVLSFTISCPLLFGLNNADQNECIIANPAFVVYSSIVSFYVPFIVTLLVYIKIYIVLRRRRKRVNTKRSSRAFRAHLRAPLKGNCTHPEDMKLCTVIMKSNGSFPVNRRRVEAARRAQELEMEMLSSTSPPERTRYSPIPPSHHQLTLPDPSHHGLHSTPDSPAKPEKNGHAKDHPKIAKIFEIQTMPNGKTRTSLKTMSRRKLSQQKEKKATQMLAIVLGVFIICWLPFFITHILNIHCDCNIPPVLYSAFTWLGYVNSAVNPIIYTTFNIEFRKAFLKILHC
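Overnight-induced (tetracycline, 30 C) HEK293 T-REx cells carrying force-coupled D2 receive a no-wash calcium dye, then compound, then EC80 dopamine at 180 s; signals are read kinetically throughout.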
D2 ag-1 = HTS Assay for Allosteric Agonists of the Human D2 Dopamine Receptor: Primary Screen for Agonists; activation, % at 2 µM; 0.53% of 340,000 active; HEK293 T-REx D2 cells, calcium flux agonist mode; D(2) dopamine receptor (Homo sapiens), P14416;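 active = activation over 3 SD above normal in the single-dose calcium agonist read, cut at about 30% in these data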; note: 0% is about no effect
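HEK293 Trex D2 cells, tetracycline-induced, o/n 30 C 5% CO2; no-wash Ca dye, RT 30–90 min; 10-cycle baseline, 23 nl cpd added, kinetic Ca read 180 s; agonist hits = positive Ca response.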
D2 PAM-1 = Beta-Arrestin HTS for Positive Allosteric Modulators of the Human D2 Dopamine Receptor: Potentiators; DiscoveRx D2 beta-arrestin cells, luminescence, 90 min; 100% = 57 uM dopamine signal; AID 624464, 2012; 0.23% of 360,000 active; D(2) dopamine receptor (Homo sapiens), P14416; potentiation, % (test concentration not listed); in the data active = potentiation above about 50%
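D2 cells co-treated with compound plus 50 nM dopamine (EC20) for 90 min at 37 deg C to detect potentiation. Beta-arrestin recruitment was read as enzyme-fragment luminescence after 1 h at ambient temperature. Full response was set by 57 uM dopamine.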
D2 ag-2 = Beta-Arrestin HTS for Positive Allosteric Modulators of the Human D2 Dopamine Receptor: Agonists; 0.084% of 360,000 active; D(2) dopamine receptor (Homo sapiens), P14416; activation, % (test concentration not listed); DiscoveRx PathHunter D2 beta-arrestin, luminescence, 90 min; 100% = 57 uM dopamine signal; in the data active = activation above about 40%
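Agonist mode: compounds alone added to overnight-plated D2 PathHunter cells for 90 min at 37 C, with 57 uM final dopamine (EC100) defining full response. Beta-arrestin recruitment detected by chemiluminescent reagent, read after 1 h at ambient temperature.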
D2 PAM-2 = HTS Assay for Positive Allosteric Modulators of the Human D2 Dopamine Receptor: Primary Screen for Potentiators; D(2) dopamine receptor (Homo sapiens), P14416; potentiation, % at 10 µM; 0.34% of 340,000 active; AID 485347, 2010; HEK293 T-REx D2, calcium flux, EC20 dopamine potentiation;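 active = potentiation over 3 SD above the plate norm, cut at about 30% in these data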; note: 0% is about no effect
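Cells plated with tetracycline inducer and held overnight at 30 C; calcium dye loaded 30–90 min at room temperature; baseline taken, compound added and read 180 s; EC20 dopamine then added and read 180 s.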
Numbers without * were called inactive; · = no result shown. This is a sample that favours compounds with a hit; in the whole collection about 2.4% have one here.

SMILES | D2 antagonist | D2 ag-1 | D2 PAM-1 | D2 ag-2 | D2 PAM-2
CN(n1cnc2ccccc2c1=O)S(C)(=O)=O | · | · | -3.9 | -1.0 | ·
Cc1n[nH]c(C)c1Sc1ccccc1N | -6.9 | -0.1 | 0.2 | 2.9 | -8.4
COc1ccc(Cl)cc1N(C(=O)c1ccco1)C(C(=O)NC1CCCC1)c1ccncc1 (stereo not given) | 39.4* | 0.4 | -2.5 | -0.3 | 6.7
Cc1cccc(N(CC(O)Cn2c3ccccc3c3ccccc32)S(=O)(=O)c2ccc(F)cc2)c1 (stereo not given) | · | 0.7 | · | · | -2.7
Cc1ccc(S(=O)(=O)N2CC3(O)CN(C(=O)OC(C)C)N(C(=O)OC(C)C)CC3(OC(=O)NCc3ccccc3F)C2)cc1 (stereo not given) | · | · | 6.5 | 7.2 | ·
CC1CCN(CCOCCOc2ccccc2-c2ccccc2)CC1 | 55.8* | -0.1 | -45.0 | -2.6 | -27.1
CC12CCC(=O)N1C(C(=O)N1CCN(c3cccc(Cl)c3)CC1)CS2 (stereo not given) | 70.7* | 0.9 | 6.4 | 11.4 | -19.2
COC(=O)C1C(=O)NC(SC)=C(C#N)C1c1ccccc1 (stereo not given) | 2.1 | -0.4 | 0.2 | -1.4 | 34.3*
Cc1cc(C)c(S(=O)(=O)NCC2CCC(C(=O)NCCc3ccccc3)CC2)c(C)c1 (stereo not given) | · | 2.7 | · | · | -8.4
Cc1cc2c(cc1S(=O)(=O)Nc1cccc(F)c1)n(C)c(=O)c(=O)n2C | -4.6 | -0.5 | 2.2 | -1.3 | 3.0
CCCc1cc(=O)[nH]c2nnc(SCCC(C)C)n12 | · | 1.0 | · | · | ·
CC1(C(=O)NS(=O)(=O)c2cccc(Cl)c2)CCN1C(=O)C1(c2ccc(Cl)cc2)CCC1 (stereo not given) | · | · | 2.0 | 1.4 | ·
Cn1c(CN2CCCC2)nc2cc(NC(=O)COc3ccc(Cl)cc3)ccc21 | 41.0* | 0.0 | -28.3 | -0.4 | -21.7
O=C(CN1C(=O)c2cccnc2Oc2ccc(Cl)cc21)NC1CCCCCC1 | 41.1* | 0.0 | 0.0 | 3.6 | -9.0
Cc1cccc(OCCCN2CCCCCC2)c1 | 40.3* | -0.4 | -20.4 | 0.7 | -14.8
CC(C)CC(=O)Nc1ccc(S(=O)(=O)N2CCCC2)cc1 | -25.0 | -0.8 | -4.6 | -5.3 | 4.9
COCCCNC(=O)c1ccc(CS(=O)(=O)c2ccccc2OC)o1 | 32.9* | -1.3 | -3.3 | 0.1 | 3.4
COc1ccc(CCNC(=O)CN(C)S(=O)(=O)c2cccs2)cc1 | 32.2* | 0.2 | 6.3 | -2.9 | -10.9
CC(C)OCC(O)CN1CCC(Cc2ccccc2)CC1 (stereo not given) | 9.8 | 0.7 | -16.6 | 0.0 | -21.6
O/N=C1\CCCc2ccccc21 | -11.7 | 0.2 | -3.4 | 2.4 | 3.8
Cc1c(C(=O)NC2CCN(Cc3ccccc3)C2)oc2ccc(Br)cc12 (stereo not given) | 37.7* | -0.9 | -20.0 | 2.4 | -24.7
CC(=O)N1CCN(C(c2ccccc2)c2ccccc2)CC1 | · | · | -5.8 | -3.3 | ·
O=C(NCc1ccco1)c1ccc2c(c1)N(Cc1ccccc1F)C(=O)c1ccccc1S2=O (stereo not given) | · | 1.1 | · | · | 6.3
O=C(C1CCC1)N1CCCc2cc(S(=O)(=O)N3CCN(c4cccc(Cl)c4)CC3)ccc21 | · | 0.7 | · | · | -4.6
CCN1C(=O)C(CC(=O)Nc2ccc(Cl)cc2)N(NC(=O)c2ccncc2)C1=S (stereo not given) | 31.1* | 0.0 | -13.4 | -6.9 | -8.6
Cc1nc(-c2ccccc2)sc1-c1n[nH]c(=S)n1C | -5.5 | 0.7 | -16.7 | 1.8 | 40.5*
